Test system: HCC1569
Test: cell number relative to DMSO (% of DMSO); higher = more cells (less growth inhibition / toxicity)
Conditions: concentration: 10 µM; 24 h
Summary of the method: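 HCC1569 and TDF cells were seeded at 800 per well in 384-well plates in RPMI with 10% FBS and treated with compounds at 10 µM for 24 h at 37 °C, in triplicate. After fixation in 3.7% formaldehyde, cells were stained with a rabbit anti-H1.0 antibody, an AlexaFluor 647 secondary and DAPI, and six fields per well were imaged at ×10. H1.0 nuclear intensity or cell number is given as percent of the plate control, using the median of replicates, with HCC1569 values smoothed for positional effects.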
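Note: TDF denotes transformed human dermal fibroblasts of mesenchymal origin.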

Row | Structure (SMILES) | cell number
1 | C=CCN1CCC23CCCCC2C1Cc1ccc(O)cc13.O=C(O)C(O)C(O)C(=O)O (stereo not drawn) [Levallorphan tartrate] | 99.1
2 | CN(C)C(=O)Oc1cccc([N+](C)(C)C)c1 [Neostigmine] | 104
3 | CC1C(=O)OC2CCN3CC=C(COC(=O)C(C)(O)C1(C)O)C23 (stereo not drawn) [Monocrotaline] | 102
4 | CC=C1CC(C)C(O)(CO)C(=O)OCC2=CCN3CCC(OC1=O)C23 (stereo not drawn) [Retrorsine] | 101
5 | N#CC(C#N)=Cc1cc(O)c(O)c(O)c1 [Tyrphostin 25] | 91.1
6 | CC12CCC(O)CC1CCC1C2CCC2(C)C(c3ccc(=O)oc3)CCC12O (stereo not drawn) [Bufalin] | 52.7
7 | c1cc2c(cc1C1OCC3C(c4ccc5c(c4)OCO5)OCC13)OCO2 (single isomer, unassigned; (-)) [(-)-Asarinin] | 98.4
8 | C[N+](C)(C)CC#CCN1CCCC1=O.[I-] [Oxotremorine methiodide] | 106
9 | O=C1NCN(c2ccccc2)C12CCN(CC1COc3ccccc3O1)CC2 (stereo not drawn) [Spiroxatrine] | 98.9
10 | Cc1ccccc1-n1c(Cn2cnc3c(N)ncnc32)nc2cccc(C)c2c1=O | 90.8
11 | COC1=CC(=O)OC(CCc2ccc3c(c2)OCO3)C1 (stereo not drawn) [Dihydromethysticin] | 96.6
12 | CN1C2CCC1CC(OC(=O)C(CO)c1ccccc1)C2 (stereo not drawn) [Hyoscyamine] | 102
13 | CCCN(CCC)C1CCc2c(F)ccc(O)c2C1.Cl (stereo not drawn) [R(+)-UH-301 hydrochloride] | 103
14 | CCC1=CC2CN3CCc4c([nH]c5ccccc45)C(C(=O)OC)(C2)C13 (stereo not drawn) [Catharanthine] | 104
15 | CCCN1CCc2cccc3c2C1Cc1ccc(O)c(O)c1-3.Cl (stereo not drawn) [R(-)-Propylnorapomorphine hydrochloride] | 93.2
16 | Br.Br.CN(C)CCN(C)CCc1ccc(Cl)c(Cl)c1 | 96.6
17 | CC1(C(=O)O)C2CCC(O2)C1(C)C(=O)O (stereo not drawn) [Cantharidic Acid] | 19.6
18 | O=c1[nH]c2ccccc2n1CCCN1CCC(n2c(=O)[nH]c3cc(Cl)ccc32)CC1 [Domperidone] | 97.7
19 | CCC(C(=O)O)C1OC(C(C)C(O)C(C)C(=O)C(CC)C2OC3(C=CC(O)C4(CCC(C)(C5CCC(O)(CC)C(C)O5)O4)O3)C(C)CC2C)C(C)CC1C (stereo not drawn) [Narasin] | 67.3

Row | Structure (SMILES) | cell number
20 | Cl.Oc1ccc2c3c1OC1c4[nH]c5ccccc5c4CC4(O)C(C2)N(CC2CC2)CCC314 (stereo not drawn) [Naltrindole.HCl] | 103
21 | NC(=NN=Cc1ccc(-c2cccc([N+](=O)[O-])c2)o1)N[N+](=O)[O-] [ERK Inhibitor III] | 102
22 | C=C1CC2C(CCC3(C)C(=O)CCC23)C2(C)C=CC(=O)C=C12 (stereo not drawn) [Exemestane] | 101
23 | CC12NC(Cc3ccccc31)c1ccccc12.O=C(O)C=CC(=O)O (single isomer, unassigned; (+)) [(+)-MK-801 hydrogen maleate] | 103
24 | NC(=S)NN=Cc1coc2ccccc2c1=O.[Cl][Cu][Cl] | 96.2
25 | CN1C(=O)C23CC4=CC=CC(O)C4N2C(=O)C1(CO)SS3 (stereo not drawn) [Gliotoxin] | 0.969
26 | C/C(Nc1ccccc1)=C1\C(=O)NC(Cc2ccccc2)C1=O (stereo not drawn) [(3E)-3-(1-anilinoethylidene)-5-benzyl-2,4-pyrrolidinedione] | 60.4
27 | C=CCN1CC(C(=O)N(CCCN(C)C)C(=O)NCC)CC2c3cccc4[nH]cc(c34)CC21 (stereo not drawn) [Cabergoline] | 109
28 | CCCC[N+]1(C)C2CC(OC(=O)C(CO)c3ccccc3)CC1C1OC12.[Br-] (stereo not drawn) [Scopolamine N-butylbromide] | 99.1
29 | CCC(C)C(=O)OC1C(O)C2C(CN3CC(C)CCC3C2(C)O)C2CC34OC5(O)C(OC(=O)C(C)(O)C(C)O)CCC3(C)C5C(OC(C)=O)C(OC(C)=O)C4C21O (stereo not drawn) [Protoveratrine B] | 104
30 | NCCc1c[nH]c2ccc(C(N)=O)cc12.O=C(O)C=CC(=O)O [5-Carboxamidotryptamine maleate] | 100
31 | CC=C(C)C(=O)OC1CCC2(C)C3CCC4C5(O)CC(O)C6(O)C(CN7CC(C)CCC7C6(C)O)C5(O)CC42OC13O (stereo not drawn) [Cevadine] | 99.9
32 | Br.COc1c2c(cc3c1OCO3)CCN(C)C2 [Hydrocotarnine HBr] | 102
33 | NC(CCP(=O)(O)O)C(=O)O (racemic) | 99.4
34 | CC(=CC=CC(C)C(=O)O)C1CNC(C(=O)O)C1CC(=O)O (stereo not drawn) [Domoic acid] | 101
35 | CCCCCCCCCCCCCCCCOCC(COP(=O)([O-])OCC[N+](C)(C)C)OC(C)=O (stereo not drawn) [Enantio-PAF C16] | 100
36 | Ic1ccccc1CNC1C2CCN(CC2)C1C(c1ccccc1)c1ccccc1.O=C(O)C(=O)O [L-703,606 oxalate] | 85.3
37 | C[N+]1(C)C2CCC1CC(OC(=O)C(CO)c1ccccc1)C2.O=[N+]([O-])[O-] (stereo not drawn) [Atropine methyl nitrate] | 101
38 | CC(CCc1ccccc1)NC(C)C(O)c1ccc(O)cc1.Cl (stereo not drawn) [Buphenine.HCl] | 101

Source: the supplement of paper PMC7156485
